Source: PubChem BioAssay
Unmarked numbers belong to inactive results.

The compounds below were run against Dihydroorotate dehydrogenase (quinone), mitochondrial (Plasmodium falciparum (isolate 3D7)) (UniProt Q08210) (assay: inhibition of P. falciparum DHODH – biochemical, C-terminal His tag, absorbance 600 nm, primary screen (AID 1175;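 further: recombinant parasite enzyme with a five histidine tag at its C terminus; test concentration not given here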)). Settings: PfDHODH enzyme, DCIP absorbance 600 nm; higher = more signal, called active from +8 up or from −8 down.
Sequence of Dihydroorotate dehydrogenase (quinone), mitochondrial (Plasmodium falciparum (isolate 3D7)) (Q08210 whole entry, looked up): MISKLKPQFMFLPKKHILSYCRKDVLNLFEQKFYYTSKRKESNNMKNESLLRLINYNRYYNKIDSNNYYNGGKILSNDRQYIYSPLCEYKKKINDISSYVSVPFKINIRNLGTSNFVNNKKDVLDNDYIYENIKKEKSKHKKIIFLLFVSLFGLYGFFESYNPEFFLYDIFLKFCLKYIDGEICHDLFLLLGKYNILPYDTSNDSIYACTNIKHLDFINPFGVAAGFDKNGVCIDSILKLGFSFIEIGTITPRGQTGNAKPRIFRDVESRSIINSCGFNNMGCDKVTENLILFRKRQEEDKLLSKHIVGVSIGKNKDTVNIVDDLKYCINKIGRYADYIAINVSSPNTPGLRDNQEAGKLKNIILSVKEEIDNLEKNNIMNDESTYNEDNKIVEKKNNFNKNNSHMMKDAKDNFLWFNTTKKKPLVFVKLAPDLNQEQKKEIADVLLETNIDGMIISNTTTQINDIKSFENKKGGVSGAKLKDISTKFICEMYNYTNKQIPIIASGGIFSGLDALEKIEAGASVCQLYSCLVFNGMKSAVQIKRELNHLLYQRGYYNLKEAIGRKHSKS

SMILES | composite z-score
[N-]=[N+]=Nc1ccccc1C[C@]1(C(=O)NCc2ccccc2)COC(c2ccc(OCCCO)cc2)=N1 | 0.363
C=CCNC(=O)[C@H]1[C@@H]2C(=O)O[C@@H](c3ccccc3)[C@@H](c3ccccc3)N2[C@@H](c2ccc(OCCO)cc2)[C@]12C(=O)Nc1ccc(C#CCNC(N)=O)cc12 | 0.428
CCOC(=O)C[C@H]1[C@H](OC(=O)c2ccccc2-c2ccccc2)[C@@H](NC(=O)c2ccc3ccccc3n2)c2cc(OCCCO)ccc2N1C(=O)c1ccccc1 | 0.742
C[C@@H]1ON(c2ccc(I)cc2)[C@H](c2ccc(OC(=O)OC(C)(C)C)cc2)[C@H]1C(=O)N1C(=O)OC[C@H]1Cc1ccccc1 | -0.571
CN1C(=O)[C@@H]2[C@@H](CC(COc3ccccc3)=C([C@H](O)CCc3ccccc3)[C@@H]2CO)C1=O | -0.171
NC(=O)N1C(=O)C2C(C1=O)C1C=C(CCCO)C2C(C2CC2)N1Cc1cccc(OC(F)(F)F)c1 (stereo unspecified) | -1.26
O=C(N1CCOCC1)[C@@]1(CCS(=O)(=O)c2ccccc2)N=C(c2ccc(OCCCO)cc2)O[C@H]1c1ccccc1 | 0.225
C=C(COC)C(=O)CC[C@H](OC(C)=O)c1ccc(OCCO)cc1 | -0.998
COc1ccc(C(O)C2C=CC3C(=O)N(c4ccccc4)C(=O)C3N2Nc2ccccc2)cc1 (stereo unspecified) | 0.618
O=C1C2C=CC(C(O)C=Cc3ccc([N+](=O)[O-])cc3)N(Nc3ccccc3)C2C(=O)N1c1ccccc1 (stereo unspecified) | -0.162
CCN(CC)c1ccc(N2CC=CC34O[C@@H]5C=CCCOC(=O)C5[C@H]3C(=O)N(CCO)[C@@H]4C2=O)cc1 (stereo partly specified) | -1.3
CN1C=C(C(=O)OCCS(C)(=O)=O)C(C(=O)OCCS(C)(=O)=O)=CC(c2ccc(CO)cc2)=CC1c1cccs1 (stereo unspecified) | -0.927
C=C(C)C1CCC(C(O)C2C=CC3C(=O)N(C)C(=O)C3N2Nc2cc(OC)c(OC)c(OC)c2)CC1 (stereo unspecified) | -0.896
O=C1NC(=O)C2C1C=CC(C(O)c1ccccn1)N2Nc1ccc(Cl)cc1Cl (stereo unspecified) | -0.0894
CCCCC=C[C@@H](NC(=O)c1ccccc1)c1ccccc1 | -0.845
C=C(C(=O)CC[C@H](OC(=O)c1ccccc1-c1ccccc1C(=O)O)c1ccccc1OCCO)C(C)C | -0.169
COCCOC(=O)N1C(=O)[C@@]2(c3cc(C#CCC(C(=O)OC)C(=O)OC)ccc31)[C@H](c1ccc(O)cc1)N1[C@H](c3ccccc3)[C@H](c3ccccc3)OC(=O)[C@H]1[C@@H]2C(=O)NC[C@H](O)c1ccccc1 | 0.407
[N-]=[N+]=NCc1ccccc1[C@@H]1OC(c2ccc(OCCCO)cc2)=N[C@]1(Cc1ccccc1N=[N+]=[N-])C(=O)NCCN1CCOCC1 | -0.549

SMILES | composite z-score
CN1C(=O)C2C=CC(C(O)c3ccc(I)cc3)N(Nc3ccccc3)C2C1=O (stereo unspecified) | -0.359
[N-]=[N+]=NCc1ccccc1[C@@H]1OC(c2ccc(OCCCO)cc2)=N[C@]1(Cc1ccccc1)C(=O)NCCN1CCOCC1 | 1.16
CC1(C)C(=O)C(c2ccccc2)=C2CN3C(=O)N(CCc4ccccc4)C(=O)C3(Cc3ccc(C(F)(F)F)cc3)C=C21 (stereo unspecified) | 0.46
O=C1N(CCS(=O)(=O)c2ccccc2)Cc2ccccc2[C@@H]2OC(c3ccc(OCCCO)cc3)=N[C@]12CCS(=O)(=O)c1ccccc1 | 0.324
CCOC(=O)C[C@H]1[C@H](OC(=O)c2cc3ccccc3oc2=O)[C@@H](NC(=O)c2ccc3ccccc3c2)c2cc(OCCCO)ccc2N1C(=O)Cc1ccc(OC)cc1 | 0.0533
CC(C)OC(=O)CC(=O)CC(O)c1ccc([N+](=O)[O-])cc1 (stereo unspecified) | -1.12
CO[C@H]1O[C@H](CO)[C@@H](OC(=O)CCc2ccccc2)[C@H](OC(=O)c2cc3ccccc3[nH]2)[C@H]1OC(=O)c1cc2ccccc2[nH]1 | -1.62
C=CCNC(=O)[C@@H]1[C@H]2C(=O)O[C@H](c3ccccc3)[C@H](c3ccccc3)N2[C@H](c2ccc(OCCO)cc2)[C@@]12C(=O)N(C(=O)OCCOC)c1ccc(C#CCCO)cc12 | -0.767
COCCOC(=O)N1C(=O)[C@@]2(c3cc(C#CCCO)ccc31)[C@H](C(=O)N1CCCCCCC1)[C@H]1C(=O)O[C@H](c3ccccc3)[C@H](c3ccccc3)N1[C@@H]2c1ccccc1OCCO | -0.0989
COC(=O)[C@@]1(Cc2ccc(F)cc2)[C@H]2c3cc(C(=O)N4CCCC4)n(C)c3C[C@H]2CN1C(=O)c1ccccc1 | -0.316
COC(=O)[C@@]1(Cc2ccc(F)cc2)[C@H]2c3cc(C(=O)N(C)C)n(Cc4ccc(O)c(OC)c4)c3C[C@H]2CN1C(=O)c1ccccc1 | -0.764
C=CCC(OC(C)=O)[C@@H]1[C@@H](N(Cc2ccc(-c3cccc(C(F)(F)F)c3)o2)C(=O)c2ccc(C)cc2)c2cc(OCCCO)ccc2N1C(=O)Cc1ccc(OC)cc1 (stereo partly specified) | -1.55
CN(C)CCCCNC(=O)[C@H]1C[C@H]2C(=O)N[C@@H](CCCC[N+](C)(C)C)C(=O)N2[C@H]1c1ccc(O)cc1 | -0.308
CCOC(=O)C1=C[C@@H](c2ccccc2)N(S(=O)(=O)c2ccc(C)cc2)[C@H]1c1ccccc1 | -0.629
C=CC[C@H](OC(=O)Nc1ccc(SC)cc1)c1ccc(OCCO)cc1 | -1.51
O=C(O)[C@H]1C[C@H]2C(=O)N[C@@H](Cc3ccccc3)C(=O)N2[C@H]1c1cccc(OCCO)c1 | -1.98
CN(C)C(=O)[C@]1(CCS(=O)(=O)c2ccccc2)N=C(c2ccc(OCCCO)cc2)O[C@@H]1c1ccccc1 | 0.524
CCOC(=O)C1=C[C@@H](C(C)(C)C)N(S(=O)(=O)c2ccc(C)cc2)[C@H]1c1ccc(C)cc1 | -0.186
